These results are taken from PubChem BioAssay (NCI).

The panel holds about 83,000 compounds, 20% with a hit somewhere; the sample as a whole holds those more often.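 Values shown are percent growth following 48 h exposure of cells in 96-well plates to a single concentration of compound; below 10 was considered active.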 A number with no mark means an inactive call. Calls of active or inactive are those of the source.

This assay has as its system MDA-MB-468 breast. Put plainly: NCI-60 one-dose screen, 48 h (100 = growth as untreated, 0 = no growth, -100 = all killed). The conditions noted are these: 10 µM unless noted.
With `COc1ccc(NC(=O)CSc2nnc(-c3cc(-c4ccc(S(N)(=O)=O)cc4)nc4ccccc34)n2-c2ccccc2)cc1`, the growth was 86.4%.

With `COc1ccc2oc(=O)cc(Cn3cc(Cn4cnc5c4c(=O)n(C)c(=O)n5C)nn3)c2c1`, the growth is 101%. As to `N#CCCN1C/C(=C/c2ccc(Br)cc2)C(=O)/C(=C/c2ccc(Br)cc2)C1`, the growth is -71.3% (active).

In the case of `CC(=O)C1=C(O)C=C2Oc3c(C(=O)/C=C/c4c(Cl)cccc4Cl)c(O)c(C)c(O)c3[C@]2(C)C1=O`, the growth is -39.7% (active).
